Drawing on PubChem BioAssay AID1706 (The Scripps Research Institute Molecular Screening Center, 2009), this text covers inhibition for 56 compounds.

About 400 (0.14%) of roughly 290,000 compounds were called active. Rule as the data show it: active = inhibition above about 12%; inactive = the rest. What follows is part of a selection rich in actives, with near analogues and random picks from the rest.

One may read the inhibition as the change of the read-out against control, counted positive when it falls.

This assay addresses Replicase polyprotein 1ab (Severe acute respiratory syndrome coronavirus) (UniProt P0C6X7). Put plainly: SARS-CoV 3CLpro protease inhibitors, primary screen, biochemical, quenched FRET (AID 1706). As to conditions: recombinant SARS-CoV 3CLpro, quenched FRET peptide cleavage; at 6 µM; hits give high values.
For `Cc1ccc(C(=O)NCCN2CCOCC2)cc1C`, the inhibition was 13.4% (active). For `COc1cc(NS(=O)(=O)c2ccc(NC(=S)NC(=O)c3ccc(Br)cc3)cc2)ncn1` the value was -2.77% (inactive); for `CCn1c(/C=C/Nc2ccccc2)[n+](CC)c2ccc(C(=O)OCC(F)(F)F)cc21`, -5.62% (inactive). For `CCOC(=O)CN(Cc1ccc(OC)c(OC)c1)S(=O)(=O)c1ccc(OC)cc1` the value was 4.93% (inactive); for `O=C1C(=O)N(CC2COc3ccccc3O2)c2ccccc21` (stereo unspecified), 23.4% (active). For `Cc1ccc2c(c1)C1CN(C)CCC1N2S(=O)(=O)c1ccc(Oc2ccc([N+](=O)[O-])cc2)cc1` (stereo unspecified) the value was 0.21% (inactive); for `COc1cc(/C=C(\C#N)c2nc3ccccc3[nH]2)ccc1O`, -3.33% (inactive); for `O=C(NCCc1ccccc1Cl)C1CCC(=O)N(CCCc2ccccc2)C1` (stereo unspecified), 0% (inactive). Regarding `COc1ccc(C)cc1N(CC(=O)NC(C)c1ccccc1)S(C)(=O)=O` (stereo unspecified), the inhibition is -1.09% (inactive). For `O=c1cc(-c2ccccc2)nc(N2CCCCC2)[nH]1`, the inhibition was 3.63% (inactive). For `O=C(NCCc1ccc(Cl)cc1)c1cccc(N2CCCC2=O)c1` the value was 3.05% (inactive); for `O=C(CN1C(=O)C2C3C=CC(C3)C2C1=O)NCC1COc2ccccc2O1` (stereo unspecified), 2.22% (inactive). For `COc1ccc2[nH]cc(/C=C(/C#N)S(=O)(=O)c3ccccc3)c2c1` the value was 4.75% (inactive); for `O=C(COC(=O)CCCNC(=O)c1ccc(Cl)cc1)Nc1cc(Cl)ccc1Cl`, -4.18% (inactive).

For the compound `CC(=O)c1cc(C#N)c(N2CCCCC2)nc1C`, the inhibition was 5.03% (inactive). For `Cc1cccc(NS(=O)(=O)c2ccc(-c3cnc(C4CC4)o3)cc2)c1` the value was 11.2% (inactive). As to `O=C1c2ccccc2C(=O)N1CCOc1ccc(F)cc1`, the inhibition was -2.34% (inactive). Turning to `Cc1ccc(CNC(=O)CCNC(=O)Cn2ccc3ccccc3c2=O)cc1`, the inhibition was 3.36% (inactive). For `Cc1ccc(CS(=O)Cc2ccc(C(=O)N3CCOCC3)o2)cc1` (stereo unspecified), the inhibition is -1.35% (inactive). With `COc1cccc(N(C(=O)CNC(=O)c2ccco2)C(C(=O)NC2CCCCC2)c2cccnc2)c1` (stereo unspecified), the inhibition was 0.2% (inactive). As for `CCSCc1nc(N)nc(NCCc2ccccc2)n1`, the inhibition was 1.32% (inactive). For `Cc1ccc2c(c1)sc1ncc(NC(=O)c3ccccc3)c(=O)n12` the value was -0.46% (inactive). For `COC(=O)c1cc(NC(=O)Cc2ccccc2[N+](=O)[O-])ccc1Cl` the value was 13.9% (active). For `COC(=O)c1ccc2c(=O)n(CCN3CCOCC3)c(SCC(=O)Nc3cccc(OC)c3)nc2c1` the value was -4.67% (inactive). Take `Cc1ccc(C(CNC(=O)Nc2ccccc2)N2CCN(C)CC2)cc1` (stereo unspecified): the inhibition was -5.22% (inactive). Regarding `COc1ccc(C(CCN(Cc2ccc(OC)c(OC)c2)C(=O)CCl)c2ccccc2)cc1` (stereo unspecified), the inhibition is 34.5% (active).

For `Cc1cc(-c2ccc(S(=O)(=O)N3CCN(c4cccc(C(F)(F)F)c4)CC3)s2)on1`, the inhibition is 10.1% (inactive). Take `COc1cc(CCC(=O)N2CCN(c3ccccc3Cl)CC2)cc(OC)c1OC`: the inhibition was -0.35% (inactive). For `COc1ccc([N+](=O)[O-])cc1NCC(=O)c1ccc(C)cc1` the value was -0.37% (inactive).

On to `COc1ccc(CN(C)C(=O)CC(c2ccccc2)c2ccccc2)cc1`, for which the inhibition is 4.64% (inactive). Consider `CCc1ccc(N(C(=O)c2csnn2)C(C(=O)NC2CCCCC2)c2ccncc2)cc1` (stereo unspecified), for which the inhibition was 0.17% (inactive). For `Cc1noc(NS(=O)(=O)c2ccc(NC(=O)c3oc4ccc(F)cc4c3C)cc2)c1C` the value was 9.19% (inactive); for `CCC(C)N1C(=S)SC(C)(C)C1N(O)C(=O)NC1CCCCC1` (stereo unspecified), -0.75% (inactive); for `C[C@@]12C(=O)N(c3cccc(Br)c3)C(=O)N1[C@H](c1ccc(Cl)cc1)[C@@H]1C(=O)N(C3CCCCC3)C(=O)[C@@H]12`, 32.5% (active). For `Cc1ccc(CS(=O)(=O)CCC(=O)NCc2ccc(F)cc2)cc1` the value was -1.28% (inactive); for `CC12CCC(C(=O)N(NC(=O)c3ccccc3O)C1=O)C2(C)C` (stereo unspecified), 5.94% (inactive). For the compound `Cc1cccc([C@@H]2[C@@H]3C(=O)N(Cc4ccccc4)C(=O)[C@@H]3[C@]3(C)C(=O)N(c4ccc(Br)cc4)C(=O)N23)c1`, the inhibition was -2.23% (inactive).

On to `CCN(CC)S(=O)(=O)c1ccc(Cl)c(C(=O)NCCN2CCOCC2)c1`, for which the inhibition is -0.28% (inactive). For `Clc1ccc(Cc2nn3c(-c4ccncc4)nnc3s2)cc1` the value was 2.77% (inactive). As for `COc1ccc(Cc2nc3ccc(C(=O)N4CCC(N(C)C)C4)cc3o2)cc1` (stereo unspecified), the inhibition was -1.77% (inactive). With `COc1ccc(CNC(=O)c2cc(=O)c3c(C)cc(C)cc3o2)cc1`, the inhibition is 6.16% (inactive). For `O=Cc1cn(Cc2ccccc2)nc1-c1cccnc1` the value was 39.5% (active); for `CCN1CCN(C(=O)Cn2nc(C)n3c(cc4c(OC)cccc43)c2=O)CC1`, -4.38% (inactive). Take `Cc1ccc(C)c(NC(=O)c2cc(-c3cc(C)cc(C)c3O)n[nH]2)c1`: the inhibition is 5.71% (inactive). For `Cc1oc2c(F)c(F)c(F)c(F)c2c1S(=O)(=O)Nc1cccc(C(F)(F)F)c1` the value was 17.6% (active). For `Cn1c(=O)c(=O)n(C)c2cc(S(=O)(=O)CCC(=O)N3CCCCC3)ccc21` the value was -7.51% (inactive); for `CC(C)c1ccc(N(C(=O)c2ccco2)C(C(=O)NC2CCCC2)c2cccnc2)cc1` (stereo unspecified), 50.8% (active); for `COCC1CCN(C(=O)c2ccc3oc(Cc4ccccc4)nc3c2)C1` (stereo unspecified), 1.1% (inactive). Turning to `COc1ccc(/C=C2\SC(=O)N(CCC(=O)NCCCn3ccnc3)C2=O)cc1`, the inhibition was -3.79% (inactive). With `CN1CCN(CC(=O)Nc2cccc([N+](=O)[O-])c2)CC1`, the inhibition was 15.7% (active). For `COc1ccc(CCNC(=O)/C(C#N)=C2\N=C(NC(=O)c3cccs3)c3ccccc32)cc1` the value was 1.64% (inactive); for `CC(=O)c1c(C)n(C(C)C)c2ccc(O)cc12`, -1.9% (inactive); for `Cc1c(C(=O)NCC(c2ccco2)N2CCCC2)oc2ccc(Cl)cc12` (stereo unspecified), -1.9% (inactive). For `CN(C)/N=C/c1cn(-c2ccccc2)nc1-c1cccnc1` the value was 9.07% (inactive); for `CC(C)C[C@@H](CO)N1CCN(Cc2ccc(O)cc2)CCC1=O`, -3.5% (inactive).

Turning to `COc1ccc(C(=O)NCCCN2CCOCC2)cc1Br`, the inhibition was 0.44% (inactive).
